Rows were chosen to be rich in hits. Some 19% of all compounds tested hit in one or more screens of this group.
TDP1 block: TDP1 (human) enzyme inhibition; recombinant TDP1, AlphaScreen DNA substrate cleavage; hit rate 0.28% among 350,000; AID 485290; Potency, µM (series often up to 130 µM), most hits filed as inhibitors; Q9NUW8; also: nearly all actives have a fitted effect of over 40% in size
Target sequence (Q9NUW8 whole entry, looked up): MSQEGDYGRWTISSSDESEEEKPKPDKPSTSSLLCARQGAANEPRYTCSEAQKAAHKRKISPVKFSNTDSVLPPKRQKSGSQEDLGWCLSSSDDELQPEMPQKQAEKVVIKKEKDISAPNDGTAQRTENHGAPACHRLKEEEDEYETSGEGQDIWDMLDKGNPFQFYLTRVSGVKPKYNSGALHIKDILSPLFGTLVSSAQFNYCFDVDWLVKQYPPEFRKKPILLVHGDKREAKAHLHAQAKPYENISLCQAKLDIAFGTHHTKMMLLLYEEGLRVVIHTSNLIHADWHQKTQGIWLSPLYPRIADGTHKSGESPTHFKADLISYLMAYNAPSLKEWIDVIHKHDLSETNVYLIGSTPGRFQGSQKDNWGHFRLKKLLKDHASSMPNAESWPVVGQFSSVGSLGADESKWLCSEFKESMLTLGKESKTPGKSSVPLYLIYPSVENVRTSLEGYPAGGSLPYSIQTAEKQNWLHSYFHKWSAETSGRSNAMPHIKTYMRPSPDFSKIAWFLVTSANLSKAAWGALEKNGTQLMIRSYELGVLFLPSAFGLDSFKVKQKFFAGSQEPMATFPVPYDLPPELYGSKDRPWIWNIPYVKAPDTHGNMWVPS
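Compounds were preincubated with Tdp1 (1 nM final) for 15 min at room temperature before substrate (15 nM final) started a 5 min reaction; beads (10 ug/ml final) were then added for 10 min before AlphaScreen detection.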
IL1B secr inh: inhibitors of inflammasome signaling (IL-1 beta secretion). THP-1 LPS/ATP IL-1B secretion, AlphaLISA, 16 h; active compounds read low. activity change, % at 57.5 µM. hit rate 4.7% among 360,000; in the data active = activity change below about -50%; inconclusive = mostly about -30% to -49%
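THP-1 cells pretreated 1 hr with compounds (up to 57.5 uM final), then stimulated with LPS (250 ng/mL final) plus ATP (1.25 mM final); secreted IL-1B measured by AlphaLISA after 16 hr, decreased signal indicating inhibition.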
TDP1 cell noCPT: qHTS for Inhibitors of human tyrosyl-DNA phosphodiesterase 1 (TDP1): qHTS in cells in absence of CPT. DT40 Tdp1-/- hTDP1 cells, no CPT, ATP luminescence, 48 h. Potency, µM (top dose mostly 46.2 µM), hits mostly inhibitors. hit rate 15% among 420,000. AID 686978, 2013; also: nearly all actives have a fitted effect of over 55% in size
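DT40 Tdp1-/-;hTDP1 cells, no CPT (DMSO vehicle only), 400 cells/well; compounds pin-transferred; ≥48 hr, 37 °C; CellTiter-Glo 30 min RT dark, luminescence read.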
DT40 TDP1 CPT: growth inhibition of DT40 Tdp1-/-;hTDP1 cells with camptothecin (screen for TDP1 inhibitors). hit rate 12% among 420,000. Potency, µM (series often up to 46.2 µM), usual class: inhibitors. chicken DT40 Tdp1-/-;hTDP1 cells + 20 nM CPT, ATP luminescence, 48 h; also: nearly all actives have a fitted effect of over 55% in size
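Chicken DT40 Tdp1-/- cells stably complemented with human TDP1 were seeded at 400 cells/well in medium containing 20 nM camptothecin, exposed to pin-transferred compounds, and grown at 37 °C for at least 48 hr. Viability was read as ATP luminescence.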
ELG1 repair inh: ELG1-dependent DNA repair inhibition | HEK293T ELG1-luciferase reporter, luminescence, 16 h; DNA damage induced by 5-fluorouridine | Potency, µM (series often up to 46.1 µM), actives largely listed as inhibitors | hit rate 2.3% among 330,000 | AID 504467; also: nearly all actives have a fitted effect of over 55% in size
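5-Fluorouridine DNA damage + compound/DMSO, 2,000 cells/well, 16 h, 37 °C/5% CO2. ONE-Glo, 30 min RT, luminescence. Readout = decrease in reporter signal.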
Giardia kill: Giardia lamblia killing. Giardia lamblia trophozoite viability. activity change, % at 7.66 µM, hits read low. hit rate 0.15% among 340,000. AID 540267; in the data active = activity change below about -80%; inconclusive = between about -30% and that limit;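 also: parasites exposed to compound for two days anaerobically before the ATP read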
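ATP-content bioluminescence gauges trophozoite survival. Cells (100/well) receive compound and incubate anaerobically for 48 hrs at 37 deg C; detection reagent follows for 15-30 min at room temperature.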
Numbers stand for hits; i = inactive; ? = inconclusive; nt = no result given; ! = a repeat was not active; [ ] = dose if it differs, or a comment. Unless noted, calls follow the shape of the dose curve; as a rule, active = well fitted curve in the direction sought with a large enough effect; inconclusive = small, poorly fitted or top-dose-only effect, or another doubt; inactive = no such curve, though single readings can be large; an effect the other way counts as inactive or inconclusive.

SMILES | TDP1 block | IL1B secr inh | TDP1 cell noCPT | DT40 TDP1 CPT | ELG1 repair inh | Giardia kill
CCOC(=O)COc1ccc(Br)cc1C1NC(=O)NC(C)=C1C(=O)NCc1ccccc1 (stereo not given) | i | i | i | i | ? | i
CCc1cccc(NC(=O)c2oc3ccc4c(c3c2C)C(=O)CC(C)(C)O4)c1 | i | nt | 21µM | ? | nt | nt
COc1ccc(C(=O)C(OC(=O)c2ccccc2)c2ccccc2)cc1 (stereo not given) | i | i | ? | i | ? | i
CCCCNC(=O)CCn1c(=O)c2ccccc2n(Cc2ccccc2C#N)c1=O | i | nt | i | i | nt | nt
CCOc1cc(/C=N/N=C2/NC(=O)C(CC(=O)O)S2)ccc1OCc1ccc(Cl)cc1Cl (stereo not given) | 20µM | i | i | ? | i | i
CCOC(=O)c1c(C)oc2nc(C)nc(NCCCN3CCN(c4ccc(F)cc4)CC3)c12 | i | nt | 20.6µM | 20.6µM | nt | nt
O=C(N/N=C/c1cccc(C(F)(F)F)c1)c1ccc(O)cc1 | i | -81.0 | i | i | i | i
COc1ccc(/C=C(\NC(=O)c2ccccc2)C(=O)N2CCCCC2)cc1OC | nt | i | i | i | i | i
Cc1ccc(F)cc1NC(=O)C1CCCN(c2ncccn2)C1 (stereo not given) | i | i | i | i | i | i
Fc1ccccc1CNc1nc(NCC2CC2)nc2ccsc12 | nt | -76 | 16µM | 15µM | nt | nt
CCc1nc2ccc(C(=O)N3CCN(c4ccc([N+](=O)[O-])cc4)CC3)cc2nc1CC | i | ? | ? | 16.4µM | ? | i
N[C@@H](CSS(=O)(=O)O)C(=O)O | 40µM! | nt | i | i | nt | nt
Cc1cc([N+](=O)[O-])nn1CC(=O)N/N=C/c1ccccc1Br | i | i | i | i | i | i
CC(C)CC(=O)Nc1ccc2nc(SCC(=O)N3CCCC3)sc2c1 | i | nt | 23µM | 23µM | nt | nt
CCN(c1ccccc1)S(=O)(=O)c1ccc(C(=O)Nc2cccc(C)n2)cc1 | i | ? | 12µM | 23µM | ? | i
Cc1ccc(CN2c3ccccc3S(=O)(=O)c3ccccc32)cc1 | i | nt | ? | 26µM | nt | nt
O=C(c1csnn1)N1CCC2(CC1)CCN(c1ccccc1)CC2 | nt | nt | ? | i | nt | nt
CCNC(=O)c1ccc(CSc2nc3cccnc3n2Cc2ccc(OC)cc2)cc1 | i | nt | ? | ? | nt | nt
CCCN1CNc2c(c(=O)[nH]c(=S)n2CCc2cc(Cl)ccc2Cl)C1 | i | nt | ? | ? | nt | i
Cc1ccc(Cl)cc1NC(=S)N1CCC(c2ccccc2)C1 (stereo not given) | i | i | ? | i | i | i
C=CCOn1c(=O)c(-c2cc3ccccc3o2)[n+]([O-])c2ccccc21 | i | i | 18.4µM | i | ? | i
CCOc1ccc(C=Nc2ccc(/C=C/c3ccnc4ccccc34)cc2)cc1OCC | nt | nt | 10µM | 16µM | nt | nt
N#Cc1ccc(CSc2nnc(-c3ccccc3)n2Cc2ccco2)cc1 | i | i | 29µM | ? | i | i
Cn1c(=NC(=O)COc2ccccc2)sc2ccccc21 | i | i | i | i | ? | i
COc1cc(CNc2ccc3[nH]c(=O)[nH]c3c2)ccc1OCc1cccc(C)c1 | nt | -75.6 | ? | ? | ? | i
SMILES | TDP1 block | IL1B secr inh | TDP1 cell noCPT | DT40 TDP1 CPT | ELG1 repair inh | Giardia kill
CC(C)(C)c1ccc(SCCc2cccnc2)cc1 | i | i | i | i | ? | i
CCOC(=O)c1[nH]c(C)c(CCC(=O)Nc2cc(Cl)ccc2C)c1C | i | nt | i | i | nt | nt
COc1ccccc1C1(CCN=Cc2ccc(N(C)C)cc2)CCOC(C)(C)C1 (stereo not given) | nt | -64.2 | i | i | i | i
CCOc1ccc(-c2cc(C(=O)NCCCn3ccnc3)c3cc(Br)ccc3n2)cc1 | nt | -99 | 10µM | 12µM | ? | i
CCc1ccc(-c2cn(-c3nc(C)cc(C)n3)c(=N)o2)cc1 | i | -59.3 | ? | ? | i | i
COc1ccc(CNc2nc(-c3ccco3)nn2S(=O)(=O)c2ccc(Cl)cc2)cc1OC | i | nt | i | i | nt | nt
O=C(NCc1cccs1)c1cccc2c(-c3ccc(F)c(F)c3)coc12 | nt | i | ? | ? | nt | nt
Cc1cc(C)cc(OCc2nc3ncc(Br)cc3[nH]2)c1 | nt | i | 2.31µM | 2.31µM | nt | i
CNc1cc2c(cc1S(=O)(=O)Nc1ccc(C)c(C)c1)CCC(=O)N2 | i | nt | nt | nt | nt | nt
N#Cc1cccc(NC(=O)Cn2nc(Cc3ccncc3)c3ccccc3c2=O)c1 | i | nt | i | i | nt | nt
COc1ccc(CN2CCN(CCc3ccccc3)C(CCO)C2)c(O)c1 (stereo not given) | i | i | i | i | i | i
Cc1ccc(C(=O)Nc2ccc3cn[nH]c3c2)cc1S(=O)(=O)N1CCOCC1 | i | i | ? | ? | i | i
COc1cccc(-n2cc(CNCc3cn(C)nc3-c3ccccc3F)cn2)c1 | i | i | 26µM | ? | i | i
Clc1cccc(CN2CCN(Cc3ccco3)CC2)c1 | nt | i | i | i | i | i
Cc1ccc2ccc3cccc4ccc1c2c34 | 56µM | i | i | i | i | i
CCN(C(=O)Cn1c(=O)n(CC2CCC(C(=O)NC)CC2)c(=O)c2sccc21)c1ccccc1 (stereo not given) | i | nt | i | i | nt | nt
Cc1ccc(NC(=O)CN(C)C(=O)COC(=O)/C=C/c2cccs2)cc1 | nt | -97 | i | i | i | i
CN(C(=O)COC(=O)c1ccc(S(=O)(=O)N2CCCCCC2)cc1)c1ccccc1 | nt | i | i | i | nt | nt
COc1ccc(N2CCN(Cc3nnc(-c4cccc(Br)c4)o3)CC2)cc1 | i | nt | ? | ? | nt | nt
O=C(Nc1ccc(F)cc1F)c1cc(-c2ccco2)nc2ccccc12 | nt | i | 16.4µM | ? | i | i
COc1cccc(N2CC(NC(=O)COc3ccccc3F)CC2=O)c1 (stereo not given) | i | nt | i | i | nt | nt
O=C(N/C(=C/c1cccc(Br)c1)C(=O)N1CCOCC1)c1ccco1 | nt | i | i | i | nt | nt
Cc1cc(Nc2cc(Cl)nc(Sc3ccc(NC(=O)C4CC4)cc3)n2)n[nH]1 | nt | nt | nt | nt | nt | i
COC(=O)c1sc2nc(-c3ccccc3)nc(N3CCN(C)CC3)c2c1C | i | i | 25.9µM | ? | ? | i
COc1cccc(NC(=O)CSCn2nnc3c(=O)[nH]c(Cc4ccc(F)cc4)nc32)c1 | i | nt | 4.1µM | i | nt | nt
Cc1nc(Cn2c3ccc(NC(=S)NC4CCCCC4)cc3c(=O)n2C)cs1 | nt | i | ? | ? | nt | nt
Cc1ccc(S(=O)(=O)NCc2ccncc2)cc1C | i | i | 1.3µM | 2.9µM | i | i

Compound activity from PubChem BioAssay.
